The values below come from the supplement of paper PMC10338343.

± gives the standard deviation. Whole data set: some 6,200 sequences, median “pre-steady-state target cleavage rate” near 0.29, cut for the highest 2% near 2. Shown is part of a subset that was picked to be rich in the highest values.

The assay relates to MIWI (PIWIL1) piRISC loaded with piRNA #1 (30 nt). Nature of the assay: pre-steady-state target cleavage rate (min^-1); MIWI and MILI are mouse PIWI proteins and EfPiwi is from a freshwater sponge; tags in brackets are library labels; higher = faster piRNA-guided slicing of the target. Conditions: guide: piRNA #1 5'p-UGAGGUAGUAGGUUGUAUAGUAUCCAGAGG; auxiliary factor: 500 nM mouse GTSF1. In short, it runs like this: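 The pre-steady-state cleavage rate was obtained by Cleave-'n-Seq with a burst-and-steady-state fit. A transcribed, DNA-blocked target RNA library (0.1 nM) was mixed with 1 nM active affinity-purified piRISC carrying one synthetic guide, with or without 500 nM GTSF1 partner protein, in HEPES–potassium acetate buffer at 33 °C for 0–8 or 0–960 min. Uncleaved targets were sequenced and normalised to depth and to weakly complementary targets, with three trials pooled and k3 capped at 0.0001 min^-1.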
On to CCGCUGGAUACUAUACAACCUACUACCUCA, for which the “pre-steady-state target cleavage rate” value was determined as 1.88 ± 0.094.
The value for GGACUGGAUAGUAUACAACCUUCUACCUCA was 0.575 ± 0.045.
The value for GCUCUGGAAACUAUUCAACCUACUACCUCA was 1.68 ± 0.12; that for GGAGAGGAUACUAUACAACCUUCUAGCUCA was 0.0222 ± 0.0082; that for CCUGUGGUUACUAUACAACCUACUACCUCA was 1.17 ± 0.058.
The value for GGAGUGCAUACUAUACAACCUACUACGUCA was 0.629 ± 0.053; that for CCUCCUGGAUACUAUACAACCUACUACCUCA was 2.25 ± 0.13.
With CACUCUGGAUACUAUACAACCUACUACCUCA, the “pre-steady-state target cleavage rate” value was 2.09 ± 0.12.
The value for GCACUGGAUUCUAUACAACCUACUACCUCA was 1.85 ± 0.096; that for CCCCUGGAUACUAUACAACCUACUACCUCA was 2.45 ± 0.15; that for GCUCUGGAUAGUAUACAACCUACUACCUGA was 0.324 ± 0.045.
For GCUCUGGAUACUAUACAACCUCCUACCUCA, the “pre-steady-state target cleavage rate” value came out at 1.2 ± 0.052.
In the case of GGAGAGGAAACAAUACAACCUACUACCUCA, the “pre-steady-state target cleavage rate” value came out at 0.95 ± 0.079.
With CCUCUGGAAUACUAUACAACCUACUACCUCA the figure was 2.19 ± 0.13; with GGAGACGAUACUAUAGAACCUACUACCUCA, 1.14 ± 0.066.
The value for GCUCUGGAUACUAUACUACCUACAACCUCA was 0.938 ± 0.086.
The value for GGACUGGAUUCUAUACAACCUACUAGCUCA was 0.118 ± 0.022; that for GGAGACCUAACUAUACAACAUACUACCUCA was 0.303 ± 0.036; that for GCUCUGCAUACAAUACAACCUACUACCUCA was 1.82 ± 0.13.
Turning to GGAGACCUAACUAAACAACCUACUAGCUCA, the “pre-steady-state target cleavage rate” value was determined as 0.0502 ± 0.019.
The value for GGACUCCAUACUAUACAACCUACUACCUCA was 1.67 ± 0.11.
With GGUCUGGAAACUAUACAACCUACUACCACA the figure was 0.461 ± 0.05; with GGAGACCAUUCUAUACAACCUACUACCACA, 1.16 ± 0.1.
With GCUCUCGAUACUAAACAACCUACUACCUCA the figure was 1.81 ± 0.12.
For CCUCUGGAUACUAUACAACCUACUAUCUCA, the “pre-steady-state target cleavage rate” value worked out at 1.09 ± 0.076.
Turning to GCCUGGAUACUAUACAACCUACUACCUCA, the “pre-steady-state target cleavage rate” value came out at 1.87 ± 0.11.
Turning to GGACUGGAUAUUAUACAACCUACUACCUCA, the “pre-steady-state target cleavage rate” value came to 1.62 ± 0.11.
In the case of GCUCUGGAUACUAUACAACCUACAUGCUCA, the “pre-steady-state target cleavage rate” value stood at 0.589 ± 0.072.
As to GGAGACCUAACUUACAACCUACUACCUCA, the “pre-steady-state target cleavage rate” value stood at 0.00932 ± 0.008.
With CCUCUGGAUACUAAACAACCUACUACGUCA the figure was 1.49 ± 0.087; with GGUCUGGAUACUAUACAACCUACUACUUCA, 1.32 ± 0.095; with GCUCUGCGAUACUAUACAACCUACUACCUCA, 2.02 ± 0.12.
The value for GCUCAGGAAACUAUACAACCUACUACCUCA was 1.78 ± 0.1.
As for CCUCUGGAUACUAUACAACCUACUUCCUCA, the “pre-steady-state target cleavage rate” value was found to be 0.668 ± 0.053.
The value for GGAGUGGAUAGUAUUCAACCUACUACCUCA was 0.584 ± 0.064; that for “GGUCUGGAUACUAUACAACCUACUACCUCU [g2:g28:cont:t1U]” was 1.59 ± 0.11; that for GGAGACCUAACUAUACAACCUACUACCCCA was 0.867 ± 0.099.
Consider GCUCAGCAUACUAUACAACCUACUACCUCA, for which the “pre-steady-state target cleavage rate” value turned out to be 1.83 ± 0.11.
With GGAGAAGAUACUAUACAACCUACUACCUCA, the “pre-steady-state target cleavage rate” value is 2.04 ± 0.11.
The value for “GGAGACGAUACUAUACAACCUACUACCUCC [g2:g24:cont:t1C]” was 1.5 ± 0.075.
Turning to GCUCUGGAUACUAUACAACCUACUACUCUCA, the “pre-steady-state target cleavage rate” value is 2.07 ± 0.12.
Turning to CCUCUGGAUACUAUACAACCUACUCCUCA, the “pre-steady-state target cleavage rate” value came out at 0.105 ± 0.022.
With CCUCUGGAUACUAUACAACCUACUUACCUCA the figure was 2.2 ± 0.14.
Take GGAGUGCAUACUAUACAACCUACUACCUGA: the “pre-steady-state target cleavage rate” value was 0.513 ± 0.077.
With GGAGACGAUACUAUACAGCCUACUACCUCA the figure was 0.668 ± 0.028; with GGAGACGAUACAAUUCAACCUACUACCUCA, 0.664 ± 0.073; with GGAGAGGAUACUAUACAACCUACUGACCUCA, 0.576 ± 0.034.
Regarding CCUCUGGAUACUAUACAACCUAGUACCUCA, the “pre-steady-state target cleavage rate” value is 0.172 ± 0.039.
With CCUCUCGAUACUAAACAACCUACUACCUCA the figure was 2.13 ± 0.14.
The value for GGAGAGGAAACUAUACAUCCUACUACCUCA was 1.19 ± 0.074.
With GGAGAGGAUACUAUACAACCUAGUACCUCA the figure was 0.145 ± 0.031.
